HepG2 tox-1 – qHTS for Inhibitors of TGF-b: Cytotox Counterscreen | HepG2 CAGA-GFP viability, ATP luminescence, 18 h | Potency, µM (highest dose often 46.1 µM), without a hit: at the top dose activity change, negative = cytotoxicity, most hits filed as cytotoxic | 0.76% of 410,000 active | AID 588856, 2011; note: potency is the fitted concentration of half-maximal effect
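CellTiter-Glo luminescence gave cytotoxicity after 18 hours at 37 degrees C. The cells were HepG2 CAGA-GFP in 1% FBS DMEM, stimulated with 500 pg/mL TGF-beta after compound addition. %Activity was normalised to no-cell wells (complete cell-killing) and DMSO (no toxicity), and curves were fitted and classified.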
S2 tox – Viability Counterscreen for Primary qHTS for Inhibitors of ATXN expression | S2 cells (HEK-293 line with an ATXN2-luciferase reporter) viability, CellTiter-Fluor protease fluorescence, 24 h | Potency, µM (series often up to 56.7 µM), actives largely listed as cytotoxic | 0.49% of 400,000 active; note: potency is the fitted concentration of half-maximal effect; nearly all actives have a fitted effect of over 40% in size
DRD3 antagonist – qHTS of D3 Dopamine Receptor Antagonist: qHTS; max response, negative = inhibition, %; 2.5% of 360,000 active; D(3) dopamine receptor (Homo sapiens), P35462; D3R cells, DiscoveRx beta-arrestin luminescence, antagonist mode; stronger effect = lower value; in the data active = max response below about -50%; inconclusive = no clear call, values can overlap the other calls; note: % is set by controls: 0 for no effect and ±100 for the full control effect
Target sequence (P35462 whole entry, looked up): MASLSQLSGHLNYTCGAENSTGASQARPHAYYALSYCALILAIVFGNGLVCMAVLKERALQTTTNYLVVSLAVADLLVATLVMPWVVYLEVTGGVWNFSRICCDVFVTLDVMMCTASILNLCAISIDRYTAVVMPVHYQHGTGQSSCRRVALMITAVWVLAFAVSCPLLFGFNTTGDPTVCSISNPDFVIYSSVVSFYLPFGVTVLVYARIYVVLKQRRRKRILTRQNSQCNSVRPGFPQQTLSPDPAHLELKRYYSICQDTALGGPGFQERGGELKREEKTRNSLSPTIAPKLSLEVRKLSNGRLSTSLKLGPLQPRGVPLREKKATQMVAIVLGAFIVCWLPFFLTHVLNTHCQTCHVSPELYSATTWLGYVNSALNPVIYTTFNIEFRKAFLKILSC
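Cells plated overnight at 1500 cells/well, then exposed to library compounds with dopamine controls for 90 minutes at 37 degrees C. DiscoveRx reagent added for 30–60 minutes at room temperature; luminescence read, quantitative HTS format.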
DRD3 agonist – qHTS of D3 Dopamine Receptor Agonist: qHTS | D(3) dopamine receptor (Homo sapiens), P35462 | D3R DiscoveRx beta-arrestin cells, luminescence, 90 min | max activation, % | 0.58% of 410,000 active; in the data active = max activation above about 30%; note: 0% is about no effect
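Agonist-mode cell screen: cells plated at 1500/well and incubated overnight at 37 °C, then exposed to library compounds for 90 min at 37 °C. Detection reagent was added for 30–60 min at room temperature, and luminescence was read.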
ATXN2 expr inh – Primary qHTS for Inhibitors of ATXN expression | HEK-293 ATXN2-luciferase reporter, luminescence, 24 h | Potency, µM (highest dose often 57 µM), for inactives: top-dose activity change, negative = inhibition, actives largely listed as inhibitors | 0.72% of 360,000 active; note: potency is the fitted concentration of half-maximal effect; % is set by controls: 0 for no effect and ±100 for the full control effect; nearly all actives have a fitted effect of over 55% in size
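qHTS (up to 57 uM final) was run with 24 h compound exposure of reporter cells at 37 °C. Each well was multiplexed: SteadyGlo luminescence measured ATXN2-luciferase expression after a fluorogenic Gly-Phe-AFC viability readout (25 uM final).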
TGFb inhibitor – qHTS for Inhibitors of TGF-b | HepG2 CAGA-GFP TGF-b/SMAD3 reporter, GFP fluorescence, 18 h; TGF-beta stimulated, 500 pg/mL final | Potency, µM (series often up to 46.1 µM), inactives show top-dose activity, negative = inhibition, hits mostly inhibitors | 1.2% of 410,000 active | AID 588855, 2011; note: potency is the fitted concentration of half-maximal effect; % is set by controls: 0 for no effect and ±100 for the full control effect; nearly all actives have a fitted effect of over 65% in size
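Inhibition was scored as loss of TGF-beta-induced (500 pg/mL final, 18 hours, 37 degrees C) GFP in HEPG2 cells carrying a CAGA-GFP reporter, in DMEM with 1% FBS. Well GFP was summed per cell; Activity was normalised to unstimulated and stimulated DMSO wells, then concentration-response fitting.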
TGFb confirm – qHTS for Inhibitors of TGF-b: Confirmation of Cherry Picks; shares compounds with TGFb inhibitor; Potency, µM (highest dose often 46.1 µM), for inactives: top-dose activity, negative = inhibition, usual class: inhibitors; HepG2 CAGA-GFP TGF-b reporter, GFP fluorescence, 18 h; cells stimulated with TGF-beta, 500 pg/mL; AID 720534, 2013; 63% of 1,600 active; note: potency is the fitted concentration of half-maximal effect; % is set by controls: 0 for no effect and ±100 for the full control effect; nearly all actives have a fitted effect of over 65% in size
HepG2 tox-2 – qHTS for Inhibitors of TGF-b: Cytotox Counterscreen for Cherry Picks | shares compounds with TGFb inhibitor | HepG2 CAGA-GFP viability, ATP luminescence, 18 h; cells stimulated with TGF-beta, 500 pg/mL | Potency, µM (highest dose often 46.1 µM), inactives show at the highest dose activity, negative = cytotoxicity, most hits filed as inhibitors | 27% of 1,600 active; note: potency is the fitted concentration of half-maximal effect; % is set by controls: 0 for no effect and ±100 for the full control effect; nearly all actives have a fitted effect of over 70% in size
CCL64 TGFb inh – qHTS for Inhibitors of TGF-b: CCL64 Cells Orthogonal Assay for Cherry Picks | 41% of 1,600 active | Potency, µM (series often up to 46.1 µM), for the others: top-dose activity, negative = inhibition, usual class: inhibitors | AID 720536, 2013 | CCL64 CAGA-GFP reporter, TGF-b stimulated, GFP fluorescence, 18 h | shares compounds with TGFb inhibitor; note: potency is the fitted concentration of half-maximal effect; nearly all actives have a fitted effect of over 65% in size
TGFb COP inh – qHTS for Inhibitors of TGF-b: Hit Validation in HepG2 Cells using COP promoter | shares compounds with TGFb inhibitor | HepG2 COP-GFP TGF-b reporter, GFP fluorescence, 18 h; cells stimulated by added recombinant TGF-beta | Potency, µM (titrated, usually from 46.1 µM), inactives show at the highest dose activity, negative = inhibition, usual class: inhibitors | 3% of 1,600 active; note: potency is the fitted concentration of half-maximal effect; nearly all actives have a fitted effect of over 70% in size
Starred values were filed as active, the others as inactive; i = inactive; ? = inconclusive; · = not tested or not shown. Only some compounds are listed: those with a hit (about 4.7% of all), similar ones and a draw of the others. Unless noted, calls come from the whole dose curve; as a rule, active = well fitted curve in the direction sought with a large enough effect; inconclusive = small, poorly fitted or top-dose-only effect, or another doubt; inactive = no such curve, though single readings can be large; an effect the other way counts as inactive or inconclusive.

SMILES | HepG2 tox-1 | S2 tox | DRD3 antagonist | DRD3 agonist | ATXN2 expr inh | TGFb inhibitor | TGFb confirm | HepG2 tox-2 | CCL64 TGFb inh | TGFb COP inh
Clc1cccc(Nc2nc(-c3ccncc3)nc3ccccc23)c1 | -41% | ? | -23 | -22 | ? | 2% | ? | ? | ? | 9%
CCOc1ccc(CCN2C(=S)N([C@@H](Cc3ccc(O)cc3)CN3CCC[C@@H]3CN3C(=S)NC[C@@H]3CC(C)C)C[C@@H]2CC(C)C)cc1 | -10% | ? | ? | -9 | ? | 4.5µM* | ? | -19% | 16µM* | 21%
Cc1cc(Cl)c(S(=O)(=O)N2CCN(c3ccccn3)CC2)cc1OCC(=O)NC1CCCCC1 | -22% | ? | 25 | 1 | · | 10µM* | 12µM* | ? | -25% | 16%
N=c1n(CCN2CCCCC2)c2ccccc2n1CC(=O)c1cccs1 | -50% | i | -63* | -38 | ? | ? | 41% | ? | 23µM* | 50%
COc1cccc(CN2C(=O)NC(C)(C3CCN(Cc4cc(Cl)ccc4O)CC3)C2=O)c1OC (centres undefined) | · | i | · | · | · | · | · | · | · | ·
COC(=O)[C@@H]1CCCN1C(=O)c1c(OC)cc(=O)n2c1CCN(Cc1c(C)[nH]c3ccccc13)CC2 | · | i | · | · | · | · | · | · | · | ·
CC(C)c1ccccc1NC(=O)Cn1c(/C=C/c2ccccc2)nc2ccccc21 | 13µM* | ? | -11 | 8 | -15% | 10µM* | -24% | ? | ? | -10%
Clc1ccccc1Nc1nc(-c2ccncc2)nc2ccccc12 | -55% | i | 9 | 2 | -35% | -10% | -14% | 23µM* | ? | 52%
Cc1ccc(CNC(=O)CN2C(=O)COc3ccccc32)cc1 | 14% | · | · | -5 | · | 3% | · | · | · | ·
Fc1ccc(CN2CCCCCCC2)cc1 | 22% | i | -26 | 0 | 7% | 8% | · | · | · | ·
COc1ccc(COc2cc(-c3cccc(OC)c3)nc3ccc(N)cc23)cc1 | -1% | · | 113 | 18 | -9% | 7.1µM* | 3.3µM* | -19% | 1.8µM* | -20%
O=C(Nc1nnc(-c2cccs2)o1)c1cc(-c2ccccc2)nc2ccccc12 | -11% | ? | 64 | 1 | ? | 11µM* | 12µM* | ? | 15µM* | 27%
COCC(=O)Nc1cc(C(=O)N2CC3CCCC2C3)c2c(c1)nc(-c1ccncc1)n2C (centres undefined) | · | i | · | · | · | · | · | · | · | ·
CC(C)(C)CC(C)(C)N=C1Nc2ccc([N+](=O)[O-])cc2N[C@]12C[C@H]1CCCC(=O)N3CC[C@@H](C2)[C@@H]13 | -27% | · | · | · | · | ? | · | · | · | ·
CCc1nc(Nc2ccncc2)c2oc3ccccc3c2n1 | -14% | ? | 6 | 2 | ? | ? | 12µM* | ? | ? | 22%
CCc1ccc(NC(=O)COc2ccc(/C=C(/C#N)c3nc4ccccc4[nH]3)cc2OC)cc1 | -82% | · | 4 | 18 | 4.5µM* | 2.2µM* | ? | ? | 14% | 0%
C[C@H](NC(=O)c1nc[nH]c1C(=O)NCCCCCNC(=O)OC(C)(C)C)C(=O)OC(C)(C)C | -31% | ? | -15 | 24 | -27% | ? | -11% | -3% | ? | -1%
CCOC(=O)CC(NC(=O)N1CCC(CN2CCC(C)CC2)CC1)c1ccccc1 (centres undefined) | -2% | i | · | -3 | 5% | 2% | · | · | · | ·
O=C(NCc1ccc2c(c1)OCO2)c1cc([N+](=O)[O-])ccc1N1CCCCC1 | -1% | ? | -2 | -13 | -17% | ? | ? | -5% | ? | 4%
COc1ccc(C2C(C#N)=C(N)N(c3sc4c(c3C#N)CCCC4)C3=C2C(=O)CC(C)(C)C3)cc1 (centres undefined) | -17% | i | -8 | -1 | 6% | -2% | · | · | · | ·
O=C(CN(CCc1ccccc1)S(=O)(=O)c1ccc(Cl)cc1)N/N=C/c1ccc2c(c1)OCO2 | 7% | ? | -4 | -7 | -39% | ? | ? | -24% | 0% | -23%
COc1ccc(-c2coc3c(C(=O)NCC(C)C)cccc23)c(C)c1 | -28% | i | 100 | 27 | -35% | ? | 13µM* | ? | ? | 45%
CCOc1ccc2cc(C#N)c(SCC(=O)OCc3ccccc3)nc2c1 | -22% | · | · | · | · | -1% | · | · | · | ·

Bioassay records deposited in PubChem by National Center for Advancing Translational Sciences (NCATS).
